# HIF activator: HIF pathway transcriptional activation | activation, % at 7.5 µM (by protocol) | 300,000 tested, 0.32% active | U2OS HRE-luciferase reporter, luminescence; normalized: DMSO 0%, desferrioxamine 100%;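 active means mean activation of at least 10% of the iron chelator positive control signal, with at least half of replicates also reaching 10%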
# LANA-H2A inh: blocks KSHV LANA binding to histone H2A/H2B. 320,000 tested, 0.6% active. AID 2629. cell-free LANA-H2A/H2B peptide, fluorescence polarization. inhibition, % (test concentration not listed). Q9QR71; in the data active means inhibition mostly above about 10%, no sharp cut-off; inactive means mostly below about 6.7%
# Target sequence (Q9QR71 whole entry, looked up): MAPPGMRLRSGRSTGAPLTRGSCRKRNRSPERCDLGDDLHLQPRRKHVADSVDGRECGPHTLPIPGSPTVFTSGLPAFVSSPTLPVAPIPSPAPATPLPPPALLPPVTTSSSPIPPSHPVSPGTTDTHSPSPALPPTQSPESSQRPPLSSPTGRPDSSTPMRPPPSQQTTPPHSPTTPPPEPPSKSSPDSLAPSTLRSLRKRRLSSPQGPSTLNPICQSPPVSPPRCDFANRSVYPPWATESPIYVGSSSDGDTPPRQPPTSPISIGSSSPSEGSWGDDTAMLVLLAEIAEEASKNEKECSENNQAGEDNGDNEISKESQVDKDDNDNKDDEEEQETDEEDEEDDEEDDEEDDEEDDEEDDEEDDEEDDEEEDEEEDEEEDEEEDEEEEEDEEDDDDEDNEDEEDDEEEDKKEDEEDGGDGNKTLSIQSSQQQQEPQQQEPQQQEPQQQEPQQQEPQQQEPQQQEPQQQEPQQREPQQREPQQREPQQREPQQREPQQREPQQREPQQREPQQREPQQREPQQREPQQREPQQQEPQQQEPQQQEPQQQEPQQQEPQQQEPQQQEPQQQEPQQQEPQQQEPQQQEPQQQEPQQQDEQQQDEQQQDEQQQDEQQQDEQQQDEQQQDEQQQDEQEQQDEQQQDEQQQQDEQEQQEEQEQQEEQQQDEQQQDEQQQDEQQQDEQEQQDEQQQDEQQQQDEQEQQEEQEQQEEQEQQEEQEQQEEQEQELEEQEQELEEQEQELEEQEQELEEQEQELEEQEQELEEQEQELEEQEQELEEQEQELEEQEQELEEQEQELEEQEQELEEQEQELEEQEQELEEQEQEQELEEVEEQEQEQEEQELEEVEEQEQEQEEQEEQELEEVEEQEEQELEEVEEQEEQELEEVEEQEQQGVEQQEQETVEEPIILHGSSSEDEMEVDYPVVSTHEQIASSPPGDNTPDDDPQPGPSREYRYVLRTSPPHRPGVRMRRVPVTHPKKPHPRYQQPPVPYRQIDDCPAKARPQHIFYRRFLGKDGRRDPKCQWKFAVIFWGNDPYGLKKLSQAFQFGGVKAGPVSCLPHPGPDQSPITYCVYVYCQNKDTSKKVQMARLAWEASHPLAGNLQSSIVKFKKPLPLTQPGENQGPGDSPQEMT
# HDAC3 inh: human HDAC3 inhibition | recombinant HDAC3, fluorogenic peptide/trypsin coupled, fluorescence | inhibition, % at 8.3 µM | 320,000 tested, 0.15% active | AID 2718; in the data active means inhibition above about 26%, passing the limit was not always enough
# Yeast superoxide: lowers age-related superoxide in aged yeast cells. AID 2690. superoxide response (% of plate mean), % at 10 µM. 330,000 tested, 0.18% active. S. cerevisiae aged cells, superoxide DHE fluorescence; stronger effect = lower value;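 active means superoxide response under a set limit, about three screen SD below normal, cut at about 65% in these data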;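 further: yeast aged for seven days with compound at 30 °C before DHE staining; 100% = average MFI of all compound-treated wells on the plate with controls excluded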
# * marks the source's active call; other numbers are inactive results; ? = inconclusive; nt = not tested or not shown; + = active, no number. Only some compounds are listed: those with a hit (about 1.2% of all), similar ones and a draw of the others.
SMILES,HIF activator,LANA-H2A inh,HDAC3 inh,Yeast superoxide
COc1ccccc1C(CCN(Cc1ccccc1)C(C)=O)c1ccco1 (stereo unspecified),nt,-9,6,103
O=C(CCSc1nc2ccccc2s1)N/N=C/c1c(O)ccc2ccccc12,11*,4,4,98
O=C(NCCCO)C(=O)NCCc1ccc(Cl)cc1,0,3,-7,97
CCCOc1ccc(C(=O)OCCN2CCCCC2)c(O)c1,0,1,-2,93
CCOC(=O)C1C2C=CC(CC2)N1c1ccccc1 (stereo unspecified),0,1,2,96
O=S(=O)(NCC1CCC(NS(=O)(=O)c2c(F)cccc2F)CC1)c1ccc2c(c1)OCCO2 (stereo unspecified),nt,5,3,110
COc1ccccc1-c1noc(CCC(=O)Nc2ccccc2Cl)n1,-1,-5,-7,105
COc1ccc2c(n1)Sc1nc3ccccc3nc1N2,6,-5,7,59*
CC(=O)c1cccc(Nc2c([N+](=O)[O-])c(=O)oc3ccccc23)c1,1,0,2,88
Cc1cc(N2CC(C)OC(C)C2)nc(C(C)C)n1 (stereo unspecified),0,+,-3,98
Cc1cc(C(=O)N2CCCC2C(=O)O)c(C)o1 (stereo unspecified),0,18*,-1,105
CCCC(C)NC(=O)CN1C(=O)NC2(CCc3ccccc32)C1=O (stereo unspecified),40*,-2,1,98
O=C(Nc1cnn(C23CC4CC(CC(C4)C2)C3)c1)c1cc(-c2ccccc2)on1,0,3,-1,90
O=C(CCN1C(=O)/C(=C\c2ccccc2)SC1=S)N1CCCCC1,0,1,3,106
N#Cc1ccccc1/C=N/Nc1nc(-c2ccccc2)c2cc(Cl)ccc2n1,2,55*,0,91
Cc1ccc2nc(-c3ccco3)c(Nc3ccccc3)n2c1,0,2,-14,103
O=C(NCCc1ccccc1)c1cc2sccc2n1Cc1ccccc1,75*,5,10,100
O=c1oc(-c2ccco2)nc2c1cnn2-c1ccccc1,0,-1,62*,97
CSc1sc(-c2n[nH]c(=S)n2C)c2c1C=CCC2,0,1,34*,85
Cc1c(Cl)cnc(NC(=O)COC(=O)C2CC3CCCC(C2)C3=O)c1Cl (stereo unspecified),nt,2,0,90
CCCCOC(=O)n1c(=O)oc2cc(S(=O)(=O)N3CCCCC3)ccc21,55*,13,2,93
CCOC(=O)c1c(S(=O)(=O)N2CCCC2)c(C)n(C)c1C,48*,0,-1,93
O=C(O)c1cccc(Nc2c([N+](=O)[O-])c(=O)oc3ccccc23)c1,0,7,-1,64*
O=C(Cc1ccc(F)cc1)Nc1cccc(-c2cn3c(n2)SCC3)c1,1,+,-5,111
C=CCn1c(SCC(=O)NNC(=O)Nc2ccc(C)cc2)nnc1-c1ccccc1,-1,1,-1,92
SMILES,HIF activator,LANA-H2A inh,HDAC3 inh,Yeast superoxide
Cc1ccc(S(=O)(=O)N(C)C)cc1NC(=O)C(C)N(C)Cc1sccc1C (stereo unspecified),0,2,2,101
CCN(CC)c1ccc(/C=N/NC(=O)c2nnn(-c3nonc3N)c2C(C)C)c(O)c1,89*,0,-5,88
COc1ccc(C(=O)NCC(=O)OCC(=O)NCc2ccco2)cc1,nt,-3,12,107
COc1ccc(S(=O)(=O)n2nc(OC(=O)c3cccs3)cc2NC(=O)c2cccs2)cc1,1,-3,46*,94
CCCCN(C(=O)CC1CCCCC1)c1c(N)n(CC(C)C)c(=O)[nH]c1=O,nt,71*,4,123
O=C(COC(=O)CNC(=O)c1cccs1)Nc1ccc(C(F)(F)F)cc1[N+](=O)[O-],2,-3,5,110
COC(=O)c1ccc(OC(=O)c2ccccn2)cc1,-1,-1,46*,85
Cc1ccc(S(=O)(=O)Oc2ccc(C(c3c(C)[nH][nH]c3=O)c3c(C)[nH][nH]c3=O)cc2)cc1,0,3,12,105
CC(=O)Nc1ccccc1C(=O)C(=O)Nc1ccc(Cl)cc1,3,-4,4,90
Cc1c(C)c2ccc(OCC(=O)N(C)C)c(C)c2oc1=O,0,1,-69,110
CC1=C([N+](=O)[O-])C(c2ccccc2C(F)(F)F)NC(=O)N1C (stereo unspecified),0,30*,6,130
Cc1nc2sccn2c(=O)c1CCN1CCC(=C(c2ccc(F)cc2)c2ccc(F)cc2)CC1,0,8.3*,3,97
CCC(C)N1CCC(Oc2ccc(C(=O)NCc3ccccn3)cc2)CC1 (stereo unspecified),0,175*,-3,93
Cc1c(C(=O)N2c3ccccc3Sc3ccccc32)cccc1[N+](=O)[O-],0,nt,nt,115
O=C(NNC(=S)Nc1ccc(Cl)c(Cl)c1)c1ccccn1,60*,1,10,83
CCOC(=O)c1cc(C)sc1NC(=O)CSC1=NCCS1,0,6,-2,98
O=C(Nc1ccc(Cl)cc1)N(C1=NCCC1)c1ccc(OC(F)F)cc1,1,-3,2,105
CC(C(=O)Nc1ccc(S(=O)(=O)N2CCCC2)cc1)N(C)CC(=O)Nc1cccc(F)c1 (stereo unspecified),nt,-4,-4,109
CCCCc1nnc(NC(=O)C(C)Sc2nc(C)cc(=O)[nH]2)s1 (stereo unspecified),0,12*,-3,88
Cc1ccccc1N1C(=O)C2ON(c3ccccc3)C(c3ccco3)C2C1=O (stereo unspecified),-1,0,0,108
Cc1ccc(S(=O)(=O)N(CC(=O)Nc2ccccc2C(=O)O)c2ccc(Cl)cc2)cc1,0,2,-6,101
CC(NC(=O)CCC(=O)NC(C)c1ccccc1)c1ccccc1 (stereo unspecified),-4,1,-2,99
COC(=O)c1ccc(OC(=O)c2ccco2)cc1,0,1,56*,97
Oc1[nH]c2ccccc2c1N=NC(=S)N1CCOCC1,11*,0,-1,111
C1CCC2(CC1)C1=C(CCCC1)Nc1nnnn12,126*,9,-5,94
SMILES,HIF activator,LANA-H2A inh,HDAC3 inh,Yeast superoxide
NC(=S)Nc1ncc(C(F)(F)F)cc1Cl,0,128*,1,96
Nc1cnc(CNc2ccccc2Cl)cn1,3,5,-8,97
Cc1ccc2c(c1C)NC(C(=O)O)C1CC=CC21 (stereo unspecified),0,27*,?,96
CCN(CC)c1ccc(NC(=O)CSc2nc3nc(C)cc(C)c3c(=O)[nH]2)cc1,386*,nt,nt,97
O=C(CCC(=O)N1CCOCC1)NCc1cccc(C(F)(F)F)c1,nt,22*,3,86
Cc1ccc2oc(C(Cl)(Cl)Cl)cc(=O)c2c1,-1,-2,5,100
